The structures appear in SMILES notation.

In assay [1] the target is Sphingosine kinase 1 (Homo sapiens) (UniProt Q9NYA1). Conditions: at 1 µM.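 Further: mean SPHK1 inhibition value reported from the GSK PKIS kinase panel screen.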
Assay [2] has as its target T1, Sphingosine kinase 2 (Homo sapiens) (UniProt Q9NRA0).
T1 sequence (whole entry): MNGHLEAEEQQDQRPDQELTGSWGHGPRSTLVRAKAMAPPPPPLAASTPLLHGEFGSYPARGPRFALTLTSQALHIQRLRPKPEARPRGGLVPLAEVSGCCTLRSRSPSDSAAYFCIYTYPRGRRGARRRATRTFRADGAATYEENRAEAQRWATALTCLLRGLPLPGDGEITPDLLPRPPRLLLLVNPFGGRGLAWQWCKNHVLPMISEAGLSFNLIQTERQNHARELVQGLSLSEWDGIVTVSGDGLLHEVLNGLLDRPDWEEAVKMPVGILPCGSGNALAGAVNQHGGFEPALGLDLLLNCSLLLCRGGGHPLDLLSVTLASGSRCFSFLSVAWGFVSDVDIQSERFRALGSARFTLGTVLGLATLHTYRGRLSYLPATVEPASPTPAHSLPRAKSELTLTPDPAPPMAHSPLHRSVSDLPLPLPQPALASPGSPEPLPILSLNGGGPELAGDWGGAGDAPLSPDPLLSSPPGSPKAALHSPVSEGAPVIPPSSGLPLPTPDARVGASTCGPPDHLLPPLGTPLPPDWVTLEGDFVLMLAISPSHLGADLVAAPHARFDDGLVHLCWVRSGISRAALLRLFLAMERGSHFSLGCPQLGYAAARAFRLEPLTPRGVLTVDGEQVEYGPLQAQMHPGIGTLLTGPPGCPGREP
Conditions: at 0.1 µM.

For assay [3], the target named is T1, Sphingosine kinase 2 (Homo sapiens). The following applies: at 1 µM.
Assay [4] deals with Casein kinase II subunit alpha (Homo sapiens) (UniProt P68400). Conditions: at 0.1 µM.
Sequence of Casein kinase II subunit alpha (Homo sapiens) (P68400 whole entry, looked up): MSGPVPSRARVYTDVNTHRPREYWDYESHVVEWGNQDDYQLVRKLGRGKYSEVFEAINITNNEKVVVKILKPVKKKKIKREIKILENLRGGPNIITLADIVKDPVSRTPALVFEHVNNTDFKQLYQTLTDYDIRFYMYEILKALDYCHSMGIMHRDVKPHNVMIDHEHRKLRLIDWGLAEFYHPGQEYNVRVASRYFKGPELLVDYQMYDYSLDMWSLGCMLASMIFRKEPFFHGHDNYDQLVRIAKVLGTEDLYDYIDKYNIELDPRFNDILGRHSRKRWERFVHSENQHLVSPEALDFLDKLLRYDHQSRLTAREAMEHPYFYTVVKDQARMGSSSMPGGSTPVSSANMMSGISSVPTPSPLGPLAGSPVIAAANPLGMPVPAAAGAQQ
The target is the same in assay [5]. Conditions: at 1 µM.
The target of assay [6] is T2, Inhibitor of nuclear factor kappa-B kinase subunit alpha (Homo sapiens) (UniProt O15111).
T2 sequence (whole entry): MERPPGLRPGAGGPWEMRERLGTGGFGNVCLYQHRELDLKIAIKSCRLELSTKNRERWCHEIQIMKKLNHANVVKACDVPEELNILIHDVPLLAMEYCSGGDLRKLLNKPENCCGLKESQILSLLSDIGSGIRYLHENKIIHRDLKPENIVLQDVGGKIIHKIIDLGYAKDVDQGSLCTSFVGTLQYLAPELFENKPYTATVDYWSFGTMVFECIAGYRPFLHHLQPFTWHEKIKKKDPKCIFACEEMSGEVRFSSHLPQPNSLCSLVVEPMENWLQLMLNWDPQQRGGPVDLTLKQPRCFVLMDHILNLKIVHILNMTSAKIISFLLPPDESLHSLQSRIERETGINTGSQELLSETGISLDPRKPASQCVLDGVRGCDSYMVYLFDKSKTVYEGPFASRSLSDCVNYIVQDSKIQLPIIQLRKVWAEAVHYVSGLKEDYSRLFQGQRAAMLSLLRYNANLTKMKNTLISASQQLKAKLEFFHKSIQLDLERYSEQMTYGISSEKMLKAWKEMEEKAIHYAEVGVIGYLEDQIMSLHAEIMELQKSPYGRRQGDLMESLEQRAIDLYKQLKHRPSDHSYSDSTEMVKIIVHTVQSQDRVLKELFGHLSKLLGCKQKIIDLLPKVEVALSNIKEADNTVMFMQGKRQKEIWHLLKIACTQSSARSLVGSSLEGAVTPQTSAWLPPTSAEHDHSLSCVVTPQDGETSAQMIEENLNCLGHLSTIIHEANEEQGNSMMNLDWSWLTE
The following applies: at 0.1 µM.

For assay [7], the target named is T2, Inhibitor of nuclear factor kappa-B kinase subunit alpha (Homo sapiens). The following applies: at 1 µM.
The target of assay [8] is T3, Inhibitor of nuclear factor kappa-B kinase subunit beta (Homo sapiens) (UniProt O14920).
T3 sequence (whole entry): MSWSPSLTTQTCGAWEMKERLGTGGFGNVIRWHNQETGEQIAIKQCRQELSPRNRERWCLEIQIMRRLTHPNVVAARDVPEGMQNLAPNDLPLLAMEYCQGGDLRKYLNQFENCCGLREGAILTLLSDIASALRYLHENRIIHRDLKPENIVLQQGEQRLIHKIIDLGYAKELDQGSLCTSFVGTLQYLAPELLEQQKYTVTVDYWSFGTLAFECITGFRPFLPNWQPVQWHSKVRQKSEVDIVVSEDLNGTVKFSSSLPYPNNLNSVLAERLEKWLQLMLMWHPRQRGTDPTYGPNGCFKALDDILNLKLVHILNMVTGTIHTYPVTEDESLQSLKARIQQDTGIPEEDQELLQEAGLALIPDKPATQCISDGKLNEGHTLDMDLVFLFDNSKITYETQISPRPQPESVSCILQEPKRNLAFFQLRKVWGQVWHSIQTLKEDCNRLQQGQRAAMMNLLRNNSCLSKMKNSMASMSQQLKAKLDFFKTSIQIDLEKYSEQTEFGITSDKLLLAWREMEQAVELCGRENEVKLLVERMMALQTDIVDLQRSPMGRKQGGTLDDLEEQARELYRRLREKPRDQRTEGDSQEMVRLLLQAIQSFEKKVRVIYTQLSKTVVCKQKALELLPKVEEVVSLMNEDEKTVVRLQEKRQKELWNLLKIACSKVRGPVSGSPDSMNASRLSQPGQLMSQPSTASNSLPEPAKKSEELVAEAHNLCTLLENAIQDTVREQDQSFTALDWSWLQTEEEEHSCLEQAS
The following applies: at 0.1 µM.

Assay [9] deals with T3, Inhibitor of nuclear factor kappa-B kinase subunit beta (Homo sapiens). The following applies: at 1 µM.
For assay [10], the target named is T4, Inhibitor of nuclear factor kappa-B kinase subunit epsilon (Homo sapiens) (UniProt Q14164).
T4 sequence (whole entry): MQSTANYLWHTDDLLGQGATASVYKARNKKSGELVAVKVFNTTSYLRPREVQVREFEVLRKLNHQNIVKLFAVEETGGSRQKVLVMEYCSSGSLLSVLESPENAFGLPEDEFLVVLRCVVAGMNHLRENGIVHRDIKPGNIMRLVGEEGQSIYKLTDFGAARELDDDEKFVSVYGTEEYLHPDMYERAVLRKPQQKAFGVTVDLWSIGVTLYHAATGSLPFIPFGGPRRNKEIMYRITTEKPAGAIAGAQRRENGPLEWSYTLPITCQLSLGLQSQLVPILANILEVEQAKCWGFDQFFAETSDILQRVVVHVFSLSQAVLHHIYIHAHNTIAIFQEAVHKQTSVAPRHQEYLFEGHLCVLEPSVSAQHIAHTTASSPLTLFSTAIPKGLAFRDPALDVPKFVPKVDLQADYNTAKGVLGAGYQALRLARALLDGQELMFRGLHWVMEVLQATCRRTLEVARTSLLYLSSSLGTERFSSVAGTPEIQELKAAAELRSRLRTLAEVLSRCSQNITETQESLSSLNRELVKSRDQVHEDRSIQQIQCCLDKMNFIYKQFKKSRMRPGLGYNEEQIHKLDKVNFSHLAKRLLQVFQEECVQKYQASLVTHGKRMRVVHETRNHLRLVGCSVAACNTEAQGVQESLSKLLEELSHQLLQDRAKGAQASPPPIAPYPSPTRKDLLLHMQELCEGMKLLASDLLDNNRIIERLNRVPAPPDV
The following applies: at 0.1 µM.

Assay [11] concerns the target T4, Inhibitor of nuclear factor kappa-B kinase subunit epsilon (Homo sapiens). Conditions: at 1 µM.
For assay [12], the target named is T5, Serine/threonine-protein kinase Nek1 (Homo sapiens) (UniProt Q96PY6).
T5 sequence (whole entry): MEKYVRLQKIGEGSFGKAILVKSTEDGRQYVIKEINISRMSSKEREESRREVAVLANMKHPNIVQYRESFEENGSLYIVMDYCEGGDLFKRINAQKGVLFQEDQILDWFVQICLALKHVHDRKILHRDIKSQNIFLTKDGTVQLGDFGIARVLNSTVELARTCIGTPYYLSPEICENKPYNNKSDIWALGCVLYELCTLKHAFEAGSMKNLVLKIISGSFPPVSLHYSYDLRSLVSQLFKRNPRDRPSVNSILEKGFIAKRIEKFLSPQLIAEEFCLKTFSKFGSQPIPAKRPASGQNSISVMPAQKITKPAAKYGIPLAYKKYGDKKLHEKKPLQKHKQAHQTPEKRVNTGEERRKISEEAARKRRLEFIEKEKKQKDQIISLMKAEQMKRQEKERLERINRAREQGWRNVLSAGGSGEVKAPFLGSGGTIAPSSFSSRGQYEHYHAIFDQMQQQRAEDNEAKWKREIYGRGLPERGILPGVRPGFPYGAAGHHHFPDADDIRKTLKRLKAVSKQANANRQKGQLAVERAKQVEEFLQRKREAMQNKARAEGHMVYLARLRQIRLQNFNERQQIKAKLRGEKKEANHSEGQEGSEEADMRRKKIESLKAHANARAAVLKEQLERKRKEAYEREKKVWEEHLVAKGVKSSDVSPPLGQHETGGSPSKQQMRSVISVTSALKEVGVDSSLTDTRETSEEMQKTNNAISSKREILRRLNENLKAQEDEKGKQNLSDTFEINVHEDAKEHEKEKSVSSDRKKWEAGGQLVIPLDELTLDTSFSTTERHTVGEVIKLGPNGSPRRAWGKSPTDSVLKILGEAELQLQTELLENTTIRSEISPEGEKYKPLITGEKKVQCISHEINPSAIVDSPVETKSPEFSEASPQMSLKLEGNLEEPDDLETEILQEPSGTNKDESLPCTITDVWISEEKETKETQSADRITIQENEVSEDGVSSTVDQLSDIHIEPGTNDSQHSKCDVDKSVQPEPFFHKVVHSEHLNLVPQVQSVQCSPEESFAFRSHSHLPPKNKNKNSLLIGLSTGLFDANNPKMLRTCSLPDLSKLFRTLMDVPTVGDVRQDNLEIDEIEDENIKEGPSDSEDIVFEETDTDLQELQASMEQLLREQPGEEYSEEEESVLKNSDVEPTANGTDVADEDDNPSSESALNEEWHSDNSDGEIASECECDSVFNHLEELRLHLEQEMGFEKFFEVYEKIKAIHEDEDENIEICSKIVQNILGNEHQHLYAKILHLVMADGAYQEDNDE
Conditions: at 0.1 µM.

In assay [13] the target is T5, Serine/threonine-protein kinase Nek1 (Homo sapiens). The following applies: at 1 µM.
Assay [14] concerns the target T6, Serine/threonine-protein kinase Nek2 (Homo sapiens) (UniProt P51955).
T6 sequence (whole entry): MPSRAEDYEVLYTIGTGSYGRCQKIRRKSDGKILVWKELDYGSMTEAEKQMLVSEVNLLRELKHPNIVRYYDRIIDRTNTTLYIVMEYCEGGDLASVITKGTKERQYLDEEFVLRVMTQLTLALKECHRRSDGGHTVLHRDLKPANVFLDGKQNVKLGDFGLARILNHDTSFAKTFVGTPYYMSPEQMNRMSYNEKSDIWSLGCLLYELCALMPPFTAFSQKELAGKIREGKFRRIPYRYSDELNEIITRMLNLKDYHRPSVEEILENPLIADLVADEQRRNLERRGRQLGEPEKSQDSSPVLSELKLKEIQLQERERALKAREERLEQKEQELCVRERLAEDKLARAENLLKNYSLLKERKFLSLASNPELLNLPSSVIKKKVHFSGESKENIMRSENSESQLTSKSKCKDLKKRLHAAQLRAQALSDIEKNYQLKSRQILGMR
The following applies: at 0.1 µM.

The target of assay [15] is T6, Serine/threonine-protein kinase Nek2 (Homo sapiens). Conditions: at 1 µM.
For assay [16], the target named is Serine/threonine-protein kinase Nek6 (Homo sapiens) (UniProt Q9HC98). Conditions: at 0.1 µM.
Sequence of Serine/threonine-protein kinase Nek6 (Homo sapiens) (Q9HC98 whole entry): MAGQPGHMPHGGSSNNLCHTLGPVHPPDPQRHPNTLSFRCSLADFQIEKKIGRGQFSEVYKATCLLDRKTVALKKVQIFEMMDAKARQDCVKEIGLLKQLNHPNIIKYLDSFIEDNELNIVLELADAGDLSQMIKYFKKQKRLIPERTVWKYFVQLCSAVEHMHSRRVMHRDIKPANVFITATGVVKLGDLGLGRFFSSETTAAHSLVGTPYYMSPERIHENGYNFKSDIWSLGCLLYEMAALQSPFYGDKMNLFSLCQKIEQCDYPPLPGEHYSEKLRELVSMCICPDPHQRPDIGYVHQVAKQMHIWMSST
Assay [17] shares this target. The following applies: at 1 µM.
The target in assay [18] is Serine/threonine-protein kinase Nek7 (Homo sapiens) (UniProt Q8TDX7). The following applies: at 0.1 µM.
Sequence of Serine/threonine-protein kinase Nek7 (Homo sapiens) (Q8TDX7 whole entry, looked up): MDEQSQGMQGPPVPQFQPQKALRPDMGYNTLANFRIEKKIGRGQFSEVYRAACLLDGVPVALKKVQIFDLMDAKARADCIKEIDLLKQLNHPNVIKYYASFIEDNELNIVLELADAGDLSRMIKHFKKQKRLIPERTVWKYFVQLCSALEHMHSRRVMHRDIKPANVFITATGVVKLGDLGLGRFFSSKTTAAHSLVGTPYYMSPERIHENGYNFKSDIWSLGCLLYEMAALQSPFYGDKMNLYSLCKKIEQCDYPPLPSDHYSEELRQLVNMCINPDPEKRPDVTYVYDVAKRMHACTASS
For assay [19] the target is unchanged. Conditions: at 1 µM.
The target of assay [20] is T7, Serine/threonine-protein kinase Nek9 (Homo sapiens) (UniProt Q8TD19).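 Further: reported value is the mean percent inhibition of NEK9.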
T7 sequence (whole entry): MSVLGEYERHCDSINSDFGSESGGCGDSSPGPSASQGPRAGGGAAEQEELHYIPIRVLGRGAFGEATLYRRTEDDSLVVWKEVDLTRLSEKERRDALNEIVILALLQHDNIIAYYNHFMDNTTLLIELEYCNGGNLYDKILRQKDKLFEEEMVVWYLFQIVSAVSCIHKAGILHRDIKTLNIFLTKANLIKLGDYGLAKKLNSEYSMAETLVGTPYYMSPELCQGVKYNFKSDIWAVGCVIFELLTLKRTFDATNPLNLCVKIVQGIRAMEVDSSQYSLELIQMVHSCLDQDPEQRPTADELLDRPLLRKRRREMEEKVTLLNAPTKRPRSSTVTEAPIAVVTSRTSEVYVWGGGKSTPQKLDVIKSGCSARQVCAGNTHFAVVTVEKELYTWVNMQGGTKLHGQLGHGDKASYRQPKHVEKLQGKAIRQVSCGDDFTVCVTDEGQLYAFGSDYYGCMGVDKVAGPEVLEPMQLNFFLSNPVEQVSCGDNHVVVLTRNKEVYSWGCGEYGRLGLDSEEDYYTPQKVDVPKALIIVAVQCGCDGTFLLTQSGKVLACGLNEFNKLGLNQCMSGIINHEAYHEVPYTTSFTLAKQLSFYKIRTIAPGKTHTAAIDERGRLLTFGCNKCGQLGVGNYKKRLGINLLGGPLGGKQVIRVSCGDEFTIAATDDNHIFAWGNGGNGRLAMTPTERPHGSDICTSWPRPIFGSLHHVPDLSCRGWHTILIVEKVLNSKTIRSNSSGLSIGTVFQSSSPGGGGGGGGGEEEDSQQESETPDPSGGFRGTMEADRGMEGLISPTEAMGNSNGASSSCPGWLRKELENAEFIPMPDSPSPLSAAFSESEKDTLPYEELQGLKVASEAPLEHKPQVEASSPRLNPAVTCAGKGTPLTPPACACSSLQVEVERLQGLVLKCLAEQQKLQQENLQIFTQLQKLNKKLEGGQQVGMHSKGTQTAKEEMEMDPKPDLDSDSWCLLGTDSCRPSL
The following applies: at 0.1 µM.

Sequence of Sphingosine kinase 1 (Homo sapiens) (Q9NYA1 whole entry): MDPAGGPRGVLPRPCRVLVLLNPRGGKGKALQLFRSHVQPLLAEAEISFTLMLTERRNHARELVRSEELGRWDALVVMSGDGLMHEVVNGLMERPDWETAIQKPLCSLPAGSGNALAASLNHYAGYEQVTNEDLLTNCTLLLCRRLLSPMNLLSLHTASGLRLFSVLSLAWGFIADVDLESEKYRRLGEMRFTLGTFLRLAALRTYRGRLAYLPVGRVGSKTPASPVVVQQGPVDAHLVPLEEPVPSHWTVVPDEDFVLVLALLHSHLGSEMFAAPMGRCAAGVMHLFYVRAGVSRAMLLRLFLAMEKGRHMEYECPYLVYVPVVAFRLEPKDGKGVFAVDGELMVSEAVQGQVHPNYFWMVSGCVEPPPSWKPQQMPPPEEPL

Turning to `COc1ccc(-c2cc3c(N)ncnc3o2)cc1`, the inhibition was 0.27% in assay [1]; 0.92% in assay [2]; -0.08% in [3]; 4.9% in assay [4]; 14.2% in assay [5]; -1.6% in assay [6]. Besides, the inhibition is -3.79% in assay [7]; -0.63% in assay [8]; 6.4% in assay [9]; -2.31% in [10]; -1.16% in assay [11]; 0.22% in [12]. Moreover, the inhibition was 3.78% in [13]; -1.56% in assay [14]; -1.7% in [15]; -0.18% in assay [16]; -1.06% in assay [17]; -2.18% in [18]. The figures for the inhibition in assay [19] and in assay [20] were -0.87% and 4.69%, respectively.

For orientation: inhibition means the relative decrease from the control value, in per cent.

The values are drawn from ChEMBL document CHEMBL1961873, “Compounds: GSK PKIS; Assays: Nanosyn kinase panel” (2012).
